Most compounds without a hit are left out; they make up all but 4% or so of the library.
Peg3 prom inh – Peg3 promoter-driven luciferase inhibitors, primary screen, cell-based, HeLa, luciferase luminescence; 360,000 compounds, 1.7% hits; inhibition, % at 20 µM; HeLa PEG-Prom luciferase reporter, overnight;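 active means inhibition of at least 50% at 20 µM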
TWEAK Fn14 block – inhibitors of TWEAK-Fn14 signaling, primary screen, luciferase reporter cells, uHTS; TWEAK-stimulated Fn14 reporter cells, luciferase luminescence, 8 h; inhibition, % at 10 µM; 360,000 compounds, 2% hits; AID 1159606, 2016; in the data active means inhibition above about 50%
KKLEB tox – cytotoxicity in KKLEB CF airway cells, primary screen, cytotoxicity control for CF NF-kB inhibitor project, cell-based, uHTS, fluorescence assay plates; KKLEB CF airway cells viability, ATPlite luminescence, overnight; active compounds read low; cells stimulated with P. aeruginosa culture filtrate; 360,000 compounds, 0.36% hits; activity change (cytotoxicity), % at 5 µM;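 active means corrected activity change at or below -50% at 5 µM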
CF NFkB block – inhibitors of PAF-induced NF-kB signaling, primary screen, cell-based, GFP fluorescence, uHTS. KKLEB NF-kB-GFP reporter, GFP fluorescence overnight. inhibition, % at 5 µM. 360,000 compounds, 0.86% hits. AID 588850, 2011;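 active means at least 50% inhibition at 5 µM, scaled per plate between neutral and stimulator controls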;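 further: PAF is a Pseudomonas aeruginosa culture filtrate used as stimulus; plate controls were PAF-stimulated DMSO wells for no effect and unstimulated DMSO wells for full effect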
TROY signal inh – inhibitors of TROY-driven NF-kB signaling, primary screen, Q293 LMP1-TROYcd cells, NF-kB luciferase, uHTS; Q293 LMP1-TROYcd NF-kB luciferase reporter, 4 h; inhibition, % at 10 µM; 360,000 compounds, 0.98% hits; AID 1347056, 2019;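 active means compounds whose plate-normalised and pattern-corrected inhibition of the luciferase reporter signal at the single screening dose is 50% or more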
HIF-2a block – HIF-2a reporter inhibitors, primary screen, luminescence, 786-0 RCC cells. 786-0 RCC cells HIF-2a reporter, luciferase luminescence, overnight. inhibition, % at 18.8 µM. 360,000 compounds, 0.72% hits;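 active means inhibition of the luminescence signal of 40% or more relative to plate controls, in a single-dose primary screen at 18.75 µM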
Active calls of the source: *; x = not tested or not shown; ! = repeats disagree.

SMILES | Peg3 prom inh | TWEAK Fn14 block | KKLEB tox | CF NFkB block | TROY signal inh | HIF-2a block
Cc1[nH]c(C)c(C(=O)/C=C/c2ccc([N+](=O)[O-])cc2)c1C | -50 | 60* | -9 | 0 | 10 | -51
Cc1cccc(C(=O)OCC(=O)NC(C)CCc2ccccc2)c1O (stereo not given) | 13 | 4 | 3 | -8 | -4 | 16
c1ccn2cc(-c3ccc4c(c3)OCCO4)nc2c1 | -29 | 78* | -19 | -2 | 21 | 2
N#CN1CCC(NS(=O)(=O)c2ccc(C(F)(F)F)cc2)CC1 | -10 | 2 | -24 | -1 | 0 | -2
Cc1sc2nc3ccc(NCc4ccco4)nn3c(=O)c2c1C | -17 | 91* | -7 | 28 | 3 | -25
Nc1ccc2ccccc2c1C(=O)c1ccccc1 | 23 | 8 | -14 | 9 | 8 | 11
Cc1cc(C)n2nc(SCC(=O)NC3(C#N)CCCCC3)nc2n1 | -1 | -1 | 2 | 9 | 2 | -1
CCN(CC)c1ccc(/C=N/Nc2nc3ccccc3[nH]2)cc1 | -159 | 95* | 6 | -13 | 43 | -214
COc1ccc(N(C)S(=O)(=O)c2cccc(C(=O)OCC(=O)c3c(N)n(C)c(=O)n(C)c3=O)c2)cc1 | 55* | 71* | 14 | -19 | 65* | 15
CCCCOCCCNC(=O)C[C@@H]1C[C@@]2(C(=O)OC)CC(C)(C)CC=C2N(CCc2ccc(OC)c(OC)c2)C1=O | x | x | x | x | x | -5
Cc1ccc(F)cc1-c1cc(C(=O)NCc2cc(C(F)(F)F)cc(C(F)(F)F)c2)[nH]n1 | 13 | 19 | 2 | 16 | 53* | 4
O=C(CNC(=O)c1ccccc1F)NCCN1C(=O)S/C(=C\c2ccc3c(c2)OCO3)C1=O | -48 | -10 | -2 | -12 | -9 | 14
Cc1ccc2nc(-c3cccnc3)cc(C(=O)N3CCN(c4ccc([N+](=O)[O-])cc4)CC3)c2c1 | 100* | 21 | -21 | 3 | -17 | 19
O=C(/C=C/c1ccc(OCCCF)cc1)Nc1ccnc(-c2cccnc2)n1 | -7 | 27 | 13 | -26 | 52* | -35
CC(=O)c1c(C)[nH]c(C(=O)Nc2nc(C)cs2)c1C | 46 | 94* | -10 | -6 | 65* | 40
COc1ccc2oc(-c3ccccc3)cc(=O)c2c1 | -44 | 74* | -36 | -13 | 5 | -15
Cc1c(CCC(=O)NCC(=O)NCC(=O)O)c(=O)oc2cc3oc4c(c3cc12)CCCC4 | 4 | 9 | -2 | -2 | -10 | 26
COc1ccc(-c2ccc3c(c2)S(=O)(=O)c2cccc(C(=O)N4CCN(c5c(Cl)cncc5Cl)CC4)c2C3=O)cc1OC | 30 | -2 | 0 | -14 | -1 | 8
COC(=O)[C@@]1(Sc2ccc(C)cc2)CC(=O)N(C(=O)c2ccccc2)[C@@H]1c1ccccc1 | x | 26 | x | x | -15 | 3
Cc1occc1C(=O)NNC(=O)CN1C(=O)NC2(CCCCC2)C1=O | 5 | -8 | 3 | 5 | -3 | 8
CCOc1ccc(C(=O)CCC(=O)NCC(=O)Nc2c(C)cccc2C)cc1 | -3 | -15 | -8 | 19 | -8 | 5
CN(C)c1ccc(C=c2c3ccccc3n3c2c2ccccc2[n+]3C)cc1 | 71* | 25 | -8 | 23 | 23 | -9
CCn1nc(C)c(CNC(=O)c2ccc(OC3CCN(Cc4ccccn4)CC3)cc2)c1C | 15 | 17 | 2 | -12 | 13 | 9
O=S(=O)(NC1c2cccc3cccc(c23)C1Sc1ncccn1)c1ccccc1 (stereo not given) | 12 | 108* | -2 | 0 | 91* | 6
Cc1cc2c([nH]c3ccccc32)c2c1OC(C)(C)C=C2 | -390 | -78 | -14 | 16 | -67 | -281
SMILES | Peg3 prom inh | TWEAK Fn14 block | KKLEB tox | CF NFkB block | TROY signal inh | HIF-2a block
c1ccc2sc(Sc3ncnc4sccc34)nc2c1 | -56 | 83* | -44 | 72* | 17 | -41
CCOc1ccccc1C(=O)N/N=C/c1coc2ccc(Cl)cc2c1=O | 24 | 30 | 12 | 35 | 14 | 24
CCCCc1nc2c(C)c(N)cnc2n1Cc1cccc([N+](=O)[O-])c1 | 10 | -10 | -6 | -5 | 0 | 3
O=C(O)c1ccc(-n2cc(-c3cc4ccccc4oc3=O)[nH]c2=S)cc1 | 6 | 73* | 6 | 1 | 72* | -13
N#C/C(=C\c1ccc(Cl)cc1Cl)c1n[nH]c(Cn2cncn2)n1 | -1 | 65* | 4 | 10 | x | 13
CN(CC(=O)NCC(=O)Nc1ccc(F)cc1)C1CCS(=O)(=O)C1 (stereo not given) | 6 | 17 | -11 | -11 | 0 | 11
COc1ccc(C(=O)Nc2nnc(SCC(=O)NC3CCCC3)s2)c(OC)c1 | -115 | 74* | -26 | -25 | -25 | -115
CN(C)Cc1c(O)ccc2cc(-c3nc4ccccc4n3C)c(=O)oc12 | 10 | 56* | -2 | 20 | 21 | 21
N=c1oc2cc(O)ccc2cc1C(=O)Nc1ccc(Br)cc1 | -191 | 72* | -12 | 15 | 29 | -85
NC(c1csc(Nc2ccc(C(F)(F)F)cn2)n1)C1CCCCC1 (stereo not given) | 99* | -36 | -15 | 16 | 6 | 9
C=CCN1C(=O)C2C(C(=O)NC3CCCC3)C3C=CC2(O3)C1C(=O)NC1CCCC1 (stereo not given) | 2 | -1 | 6 | -3 | 1 | 3
O=C(CN1C(=O)c2ccccc2S1(=O)=O)c1ccc(F)c(F)c1 | 0 | 91* | 8 | -14 | 72* | -10
CCn1cc(C(=O)NC(C)C23CC4CC(CC(C4)C2)C3)cn1 (stereo not given) | 22 | -8 | -9 | 6 | 3 | 19
Cc1ccc2cc3c(N)c(C(=O)Nc4c(C)[nH]c(=O)[nH]c4=O)sc3nc2c1 | 14 | 11 | 15 | -4 | -9 | 7
C=CS(=O)(=O)c1c2cc(OC)ccc2nc2ccc(OC)cc12 | 98* | -51 | -7 | -22 | -44 | -381
CN(C)CCCNC(=O)c1ccc(Cl)c(S(=O)(=O)N2CCCCCC2)c1 | 91* | 1 | 2 | 1 | -2 | 18
COc1ccc(NC(=O)CCCn2cnc3ccccc3c2=O)cc1 | -7 | 0 | -2 | 4 | 4 | -12
CCOc1ccc(Cl)cc1S(=O)(=O)N1CCC(C(=O)NC2CC2)CC1 | 8 | 18 | 9 | -10 | -27 | 3
CCOC(=O)c1ccc(NC(=O)c2nc[nH]c2C(=O)NCCCNC(=O)c2[nH]cnc2C(=O)Nc2ccc(C(=O)OCC)cc2)cc1 | 13 | 3 | 3 | -1 | 3 | 8

Bioassay records (PubChem BioAssay)
